Measured values as given in PubChem BioAssay.

test: E. coli acrAB mutant growth effects, primary screen, E. coli filamentation inducers, strain DRC39, OD650, 48 h (AID 1179);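 further: screen aims at cell division blockers that make cells filament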; conditions: E. coli DRC39 delta-acrAB growth, higher = more signal, called active from +8 up or from −8 down

z-score, inactive:
COc1ccc(COC(=O)NN=C2C[C@@H](O)[C@@H](O)[C@@H]3[C@@H]4C(=O)N(Cc5ccccc5)C(=O)[C@@H]4CC[C@@H]23)cc1 0.935
O=C1C=C[C@@H](O)[C@@H]2[C@@H]3C(=O)N(Cc4ccccc4)C(=O)[C@@H]3CC[C@@H]12 0.116
CCCC[C@H]1CN2[C@@H](CC[C@@H](C)[C@@H]2c2ccc(Br)cc2)C(=O)O1 -0.985
COc1ccc(O[C@H]2C=C[C@@H](C#Cc3ccccc3)O[C@@H]2CO)cc1 0.14
O=C(NCCC[N+]1=CC=NC1c1ccccc1)N1CCCc2nc(-c3ccc(Br)cc3)ccc21 (stereo unspecified) -0.493
C[C@H]1CC[C@@H](C(=O)O)N[C@@H]1c1ccc(C#Cc2ccccc2)cc1 -0.384
CC(C)CN1CCc2nc(-c3ccccc3)c3c(c2C1)CO[C@@H](C)C3 -0.0811
COc1ccc(COC(=O)NN=C2C[C@@H](O)[C@@H](O)[C@@H]3[C@@H]4C(=O)N(Cc5ccc6c(c5)OCO6)C(=O)[C@@H]4CC[C@H]23)cc1 1.17
COC(=O)C(C(=O)OC)C1CCCC(=O)C1 (stereo unspecified) -0.561
CC(C)[C@@H](OCc1ccccc1)[C@H](C)C=NOC[C@@H](O)[C@H]1O[C@@H]2OC(C)(C)O[C@@H]2[C@H]1O -1.79
CCc1cc2c(nc1CC)CCN(CCC(C)=NO[C@@H]1O[C@H](COC(C)=O)[C@@H](OC(C)=O)[C@H](OC(C)=O)[C@H]1OC(C)=O)C2 -1.82
COC(=O)[C@H](C)NC(=O)CCC1CC(OC(=O)NCCc2ccc(F)cc2)CC2(CCCC(COC(=O)NCCc3ccccc3OC)O2)O1 (stereo partly specified) -0.487
CCOC(=O)[C@H](CC(C)C)NC(=O)CCC1CC(OC(=O)NCc2ccc3c(c2)OCO3)CC2(CCCC(COC(=O)NCCc3ccc(Cl)cc3)O2)O1 (stereo partly specified) -0.294
CC(CCN1CCc2nc(-c3ccccc3)c(-c3ccccc3)cc2C1)=NOC(C)CN1CCCc2nc(C)c(C)cc21 (stereo unspecified) -0.391
O=C1[C@H]2[C@H]3[C@H](O)[C@H](O)CC(=NO[C@@H]4O[C@H](CO)[C@@H](O)[C@H](O)[C@H]4O)[C@@H]3CC[C@H]2C(=O)N1C[C@@H]1CCCO1 0.172
COc1ccc(O[C@H]2C=C[C@@H](c3ccccc3)O[C@@H]2COC(=O)CCC(C)=NOC[C@@H](O)COCc2ccco2)cc1 -0.902
CC(C)=CCCC(C)=CCON=C1C[C@@H](O)[C@@H](O)[C@@H]2[C@@H]3C(=O)N(c4cccc(Oc5ccccc5)c4)C(=O)[C@@H]3CC[C@H]12 0.15
CO[C@@H]1C=CCC(=O)N[C@@H](C)C(=O)OC[C@@H](NS(=O)(=O)c2ccc(C)cc2)[C@H](C)C=CCC(=O)OC[C@H]1C -0.418
COc1ccc(COC(=O)NN=C2C[C@@H](O)[C@@H](O)[C@@H]3[C@@H]4C(=O)N(c5cccc(Oc6ccccc6)c5)C(=O)[C@@H]4CC[C@H]23)cc1 0.751
CCOC(=O)CCN1C(=O)[C@H]2[C@H]3[C@H](O)[C@H](O)CC(=NNC(=O)OCc4ccccc4)[C@H]3CC[C@H]2C1=O -0.354
CO[C@@H](C(C)C)[C@@H](C)C1OC(=O)CC1O (stereo partly specified) 0.468
CCN1C(=O)[C@H]2[C@H]3[C@H](O)[C@H](O)CC(=NO[C@H](C)c4cn([C@@H]5COC[C@H]5O)nn4)[C@@H]3CC[C@H]2C1=O -0.787
CCOC(=O)[C@H](CC(C)C)NC(=O)CCC1CC(OC(=O)NCCc2ccc(F)cc2)CC2(CCCC(COC(=O)NCc3cccc(C(F)(F)F)c3)O2)O1 (stereo partly specified) 0.0609
O=C1CCCC=C1C(O)C1CCCCC1 (stereo unspecified) 0.456
COc1ccc(COC(=O)NN=C2C[C@@H](O)[C@@H](O)[C@@H]3[C@@H]4C(=O)N(C5CCCCC5)C(=O)[C@@H]4CC[C@@H]23)cc1 -0.437
O=C1C2=CC[C@H]3C(=O)N(C4CCCCC4)C(=O)[C@H]3[C@H]2[C@H](O)[C@@H]2O[C@H]12 -1.02
O=C1C[C@@H](O)[C@@H](O)[C@@H]2[C@@H]3C(=O)N(C4CCCCC4)C(=O)[C@@H]3CC[C@@H]12 -0.354
C=CC[C@@H]1C=C[C@H](ON=CC[C@@H]2C=C[C@H](OC(C)=O)[C@@H](COC(C)=O)O2)[C@@H](CO)O1 0.984
CC(CCC(=O)OC[C@H]1O[C@H](C#Cc2ccccc2)C=C[C@@H]1Oc1ccc(C)cc1)=NO[C@H](C)c1cn([C@@H]2COC[C@H]2O)nn1 -0.651
COC(=O)[C@@H]1CC[C@H](C)[C@@H](c2ccc(C)cc2)N1C(=O)c1ccc(C=NOC[C@@H](O)[C@H]2O[C@@H]3OC(C)(C)O[C@@H]3[C@H]2O)cc1 0.577
C=CC[C@@H]1C=C[C@H](Oc2ccc(C)cc2)[C@@H](COC(=O)NCc2cccc3ccccc23)O1 -0.629
CCOC(=O)[C@H](CC(C)C)NC(=O)CCC1CC(OC(=O)NCc2ccc3c(c2)OCO3)CC2(CCCC(COC(=O)NCCC(C)C)O2)O1 (stereo partly specified) -0.0965
CCOC(=O)CCN1C(=O)[C@H]2[C@H]3[C@H](O)[C@H](O)CC(=NO[C@@H]4O[C@H](CO)[C@@H](O)[C@H](O)[C@H]4O)[C@@H]3CC[C@H]2C1=O 0.79
COC(=O)[C@H](C)NC(=O)CCC1CC(OC(=O)NCc2ccc3c(c2)OCO3)CC2(CCCC(COC(=O)NCCCN3CCCC3=O)O2)O1 (stereo partly specified) -0.028
Cc1ccc(S(=O)(=O)N[C@@H]2COC(=O)CC=C[C@@H](C)[C@H](NS(=O)(=O)c3ccc(C)cc3)COC(=O)[C@H](C)NC(=O)CC=C[C@H]2C)cc1 0.0462
CCOC(=O)[C@H](CC(C)C)NC(=O)CCC1CC(OC(=O)NCc2ccc3c(c2)OCO3)CC2(CCCC(COC(=O)NCCOC)O2)O1 (stereo partly specified) -1.31
